About 3,100 (6.6%) of roughly 47,000 compounds were called active. No stated cut-off is given here; in the data, active means inhibition above about 30%; inactive means the rest. Shown is part of a subset that was picked to be rich in actives.
Target: Ubiquitin carboxyl-terminal hydrolase 17-like protein 5 (Homo sapiens) (UniProt A8MUK1)
Test: blocks human USP17 ubiquitin-rhodamine cleavage (AID 1645855)
Details: purified USP17, Ub-rhodamine cleavage fluorescence, 3 h; at 50 µM; stronger effect = higher value

Ubiquitin carboxyl-terminal hydrolase 17-like protein 5 (Homo sapiens), sequence (A8MUK1 whole entry, looked up): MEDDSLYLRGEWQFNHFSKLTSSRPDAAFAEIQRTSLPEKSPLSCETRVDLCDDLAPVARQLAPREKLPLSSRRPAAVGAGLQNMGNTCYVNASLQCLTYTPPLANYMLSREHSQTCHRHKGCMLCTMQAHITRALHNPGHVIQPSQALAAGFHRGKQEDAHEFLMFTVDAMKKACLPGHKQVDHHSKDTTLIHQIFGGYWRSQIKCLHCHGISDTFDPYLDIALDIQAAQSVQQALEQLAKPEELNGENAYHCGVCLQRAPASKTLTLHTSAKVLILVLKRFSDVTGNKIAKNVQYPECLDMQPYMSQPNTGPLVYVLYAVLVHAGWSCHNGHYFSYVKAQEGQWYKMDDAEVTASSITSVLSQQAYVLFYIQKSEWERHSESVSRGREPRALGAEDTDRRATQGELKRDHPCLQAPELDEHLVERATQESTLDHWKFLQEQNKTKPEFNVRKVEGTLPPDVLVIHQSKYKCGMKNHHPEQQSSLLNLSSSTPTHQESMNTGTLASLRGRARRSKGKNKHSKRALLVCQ

Structure (SMILES)	inhibition
CN1C[C@H]2N(c3ncccn3)CCC[C@@]2(C(=O)NCC2CC2)C1	8.79% (inactive)
COc1cc([C@@H]2c3cc4c(cc3C[C@@H]3COC(=O)[C@H]32)OCO4)cc(OC)c1OC	68.6% (active)
O=C1CSC(c2ccc(F)cc2)c2c(-c3ccccc3)nn(-c3ccccc3)c2N1 (stereo not given)	6.01% (inactive)
c1ccc(C2NCc3ccccc3-n3cccc32)cc1 (stereo not given)	1.12% (inactive)
O=c1c2ccccc2nc(-c2ccccc2)n1-c1ccccn1	-2.09% (inactive)

From PubChem BioAssay AID1645855 (Buhrlage Lab, Dana-Farber Cancer Institute and Novartis …, 2021)
